Assay outcomes deposited in PubChem by Broad Institute.
Compounds with a hit are over-represented: about 4% of the library has one in this group of screens.
MITF act = increases MITF-driven TRPM1 promoter luciferase signal | 300,000 compounds, 0.75% hits | SK-MEL-5 TRPM1-promoter luciferase, 24 h; % of positive control, neutral wells = 0 | AID 588334 | activation, % at 12.5 µM;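 active means mean activation of at least 80% with every replicate also reaching 80%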;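 further: 0% = neutral control wells and 100% = parthenolide positive control wells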
Statin myotox sup = suppression of simvastatin myotoxicity; C2C12 myotubes + simvastatin, ATP luminescence, 48 h; scaled: DMSO 0, geranylgeraniol control 100; rescue of ATP level, % at 7.49 µM; 330,000 compounds, 0.78% hits; AID 602340;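 active means mean ATP rescue above about 67%, or every replicate alone reaching that limit, limit read from the data, passing the limit was not always enough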;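 further: myotubes were challenged with 10 µM simvastatin during compound exposure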
Wnt act = Wnt/beta-catenin pathway activation | Wnt/beta-catenin reporter cell assay, activator, plate reader | activation, % at 9.35 µM | 300,000 compounds, 1.2% hits | AID 743398; in the data active means activation above about 30%, passing the limit was not always enough;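 further: 0% = neutral control wells and 100% = positive control wells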
esBAF inh = inhibitors of esBAF chromatin remodeling in mouse ES cells. Bmi1-luciferase knock-in reporter, 24 h; 100% = twice the neutral-well signal. reporter increase, % at 12.5 µM. 350,000 compounds, 2% hits; in the data active means activation above about 40%;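 further: 0% = median of the plate's neutral control wells and 100% = double that signal; a rise in the Bmi1 reporter signal indicates esBAF inhibition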
EBV LMP1 NFkB = inhibitors of Epstein-Barr LMP1-induced NF-kappaB reporter; LMP1-induced NF-kappaB luciferase reporter cells, luminescence; inhibition, % at 12.5 µM; 350,000 compounds, 0.69% hits; in the data active means inhibition above about 41%;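 further: 0% = neutral control wells and 100% = reference inhibitor control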
TRPM1 prom inh = reduces MITF-dependent TRPM1 promoter luciferase signal | 330,000 compounds, 0.83% hits | inhibition, % at 12.5 µM | SK-MEL-5 TRPM1 promoter luciferase, 24 h;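 active means mean inhibition across replicates of 60% or more, whatever share of single replicates reaches that level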
Numbers without * were called inactive; u = inconclusive; x = no result shown.

SMILES | MITF act | Statin myotox sup | Wnt act | esBAF inh | EBV LMP1 NFkB | TRPM1 prom inh
O=C(OCc1ccccc1)c1cccc(-c2nnn(Cc3ccccc3)n2)c1 | 23 | 8 | 45* | 39 | -22 | -19
O=C(O)c1ccc(-c2nc(-c3ccc(Cl)cc3Cl)cs2)cc1 | u | -55 | 4 | 60* | -38 | -73
CC(C)Cc1ccc(-c2cc3nc(NCCOc4ccccc4)ccn3n2)cc1 | x | 9 | 0 | 58* | x | x
C=CCNC(=S)NNC(=O)COc1ccc2cc(Br)ccc2c1 | 75 | 26 | 10 | 41* | -48 | -75
CCS(=O)(=O)NC(=O)C1(C)CCN1C(=O)C1(c2ccc(Cl)cc2)CC1 (stereo unspecified) | x | 11 | -4 | -2 | x | x
C[C@]12CC[C@H](O)CC1=CCC1C2CC[C@@]2(C)C1CC[C@@H]2NC(=O)[C@@H](N)CO (stereo partly specified) | 13 | x | -3 | x | 3 | -14
O=C(Cc1n[nH]c(=O)c2ccccc12)OCC(=O)N(Cc1ccccc1)Cc1ccccc1 | 5 | 46 | 5 | 2 | -2 | -5
Cc1cc(N/C=C/C(=O)c2cccs2)ccc1F | 24 | 46 | 11 | 69* | -67 | -25
O=C(NCc1ccccc1)c1cc(C2CCCCN2S(=O)(=O)Cc2ccccc2)on1 (stereo unspecified) | x | 20 | -1 | 1 | x | x
O=C(N/N=C/c1ccc[nH]1)c1sc2ccccc2c1Cl | 6 | 4 | 1 | 55* | 17 | -2
CCOc1cc(/C=C2/C(=O)N(c3ccccc3)N=C2C)ccc1OC(=O)c1ccco1 | x | -4 | x | -16 | -1 | 3
CC(=O)Nc1ccc2c(c1)-c1ccc(F)cc1C2 | 12 | x | 9 | x | -6 | -10
C(=N\Nc1ccccc1)/c1ccc(N2CCOCC2)cc1 | 109* | -4 | x | 36 | -23 | -107
O=C1C(c2ccncc2)N(CCC2=CCCCC2)C(=O)CN1C1CCCCC1 (stereo unspecified) | -9 | x | x | x | -2 | 10
CCOc1ccc(NC(=O)c2ccc(N3CC4CC(C3)c3cccc(=O)n3C4)c(NC(=O)c3cccnc3)c2)cc1 (stereo unspecified) | 5 | -1 | -3 | 5 | 61* | -6
O=C(Nc1cccc2ccccc12)c1cn(-c2ccccc2)nc1-c1cccs1 | 33 | x | 0 | x | -15 | -35
O=C(N/N=C/c1ccccc1)C(=O)N/N=C/c1ccccc1 | 12 | 23 | -1 | -2 | -4 | -7
CC/C(=N\NC(=O)c1c[nH]c2ccccc12)c1cccs1 | 26 | x | 17 | x | -20 | -30
COc1cc(S(=O)(=O)NCc2ccncc2)c(OC)cc1Cl | -12 | x | 12 | x | 4 | 14
COc1ccc(C(c2sc3nc(C)nn3c2O)N2CCC(C(N)=O)CC2)cc1OC (stereo unspecified) | 0 | 21 | 0 | -10 | 72* | 0
COc1ccccc1/C=N/NC(=O)c1csc(C)c1C | 19 | x | 9 | x | 7 | -14
CC(C)(C)C(=O)COC(=O)CNC(=O)c1ccc(Oc2ccccc2)cc1 | -8 | 141* | -4 | -12 | -5 | 6
CCCC#Cc1cnc2c(c1)C(=O)N([C@@H](C)CO)C[C@H](C)[C@H](CN(C)C(=O)C1CC1)O2 | x | x | x | -9 | x | x
N#C[C@H]1[C@H](c2ccc(C3=CCCC3)cc2)[C@H](CO)N1C(=O)C1CCC1 | x | -4 | x | 3 | x | x
Cc1ccc(Nc2nc3nonc3nc2N(C)C)cc1 | 0 | 88* | x | -1 | 5 | -1
SMILES | MITF act | Statin myotox sup | Wnt act | esBAF inh | EBV LMP1 NFkB | TRPM1 prom inh
COc1ccc2c(CC(=O)N3CCc4ccccc43)coc2c1 | 111* | x | x | x | -52 | -107
COc1ccc2c(c1)N(C)C(=O)CC(c1ccccc1)=N2 | x | 108* | 1 | 6 | -8 | -14
CSCCC(NC(=O)c1ccccc1Br)C(=O)NNC(=O)c1csc(N2CCOCC2)n1 (stereo unspecified) | -4 | -17 | 1 | -6 | 2 | 6
CCOc1ccccc1CN1CCNC(=O)C1CC(=O)N(C)CCc1ccccn1 (stereo unspecified) | 10 | 118* | -1 | -6 | -7 | -4
COc1ccc(CCNc2ncccc2C#N)cc1OC | 75 | 12 | 19 | 54* | -21 | -76
Brc1ccc(-n2cnc(-c3ccccc3)c2)cc1 | 45 | -5 | 45* | 12 | -21 | -41
Oc1ccccc1-c1nnc(COc2ccc(Cl)cc2Cl)o1 | 96* | -2 | u | 12 | -12 | -94
C[C@H]1CCCCO[C@@H](CN(C)Cc2ccc3c(c2)OCO3)[C@@H](C)CN([C@@H](C)CO)C(=O)c2cc(NC(=O)c3ccncc3)ccc2O1 | x | x | x | -5 | x | x
Cc1ccc2cc(NC(=O)CC(CC(=O)O)c3ccccc3)ccc2n1 (stereo unspecified) | 0 | 2 | 0 | -7 | -4 | 2
N#C/C(=C/c1ccc(OC(=O)c2ccc(Br)s2)cc1)c1nc2ccccc2[nH]1 | 68 | -7 | 9 | 83* | -14 | -61
Cc1ccccc1C(=O)Nc1c(C(=O)N2CCCC2)cnn1-c1ccccc1 | 3 | 61 | 0 | 2 | 3 | -2
Cc1ccc(S(=O)(=O)N2CCCCC2)cc1NCC(=O)Nc1ccc(Br)cc1F | x | -12 | -3 | -20 | -1 | x
COc1cc(SC)ccc1C(=O)Nc1ccc(OCC(=O)N2CCOCC2)cc1 | 83* | -6 | -4 | 17 | 24 | -81
CC(=O)Nc1ccc(/C=C/c2nc3ccccc3[nH]c2=O)cc1 | 42 | -2 | 8 | 20 | -7 | -43
CC(=O)C1=C(c2ccc(Br)cc2)C(=O)c2ccccc2C1=O | -83 | -122 | -26 | -75 | 92* | 84*
Cc1c(Cl)cccc1N=c1c([N+](=O)[O-])nn(-c2ccccc2)n1O | -16 | -27 | 5 | 16 | -18 | 19
O=C(Nc1ccc(N2CCN(C(=O)c3ccccc3)CC2)cc1)c1ccc2c(c1)OCCO2 | -12 | -4 | 0 | 26 | 12 | 13
Cc1cccc(NC(=S)N(CCN(C)C)C(C)c2ccccn2)c1 (stereo unspecified) | -4 | 9 | x | 5 | -4 | 5
CCCOCc1ccc(O)c2ncccc12 | -69 | -3 | 15 | -4 | -1 | 69*
CCn1c(SCC(=O)N2CCCc3ccccc32)nnc1-c1cccs1 | -10 | -8 | x | 0 | 4 | 5
C[C@H](CO)N1C[C@H](C)[C@@H](CN(C)C(=O)NC2CCCCC2)Oc2c(NS(=O)(=O)c3cn(C)cn3)cccc2C1=O | -4 | -21 | -4 | 2 | 50* | 0
O=C(N/N=C/c1cn(-c2ccccc2)nc1-c1ccccc1)c1ccco1 | 50 | -12 | x | 44* | 0 | -50
Cc1cccc(-n2ncc3c(NCc4cccs4)ncnc32)c1 | u | -53 | x | 56* | -16 | -76
